Source: the supplement of paper PMC6555819

Key:
Experiment in all cases: PBM binding z-score (relative to random genomic background probes); higher = stronger binding; sequences stand for … in GC…GCGATTGACAGCGTAGAATGAAGG
[1] = tested on: FXR:RXRa (NR concentration 270 nM, RXRa partner concentration 90 nM)
How it was run: (§1)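 Binding z-scores take random background probes as their reference. They come from custom Agilent 4×180K protein-binding microarrays incubated 1 h with ligand-free nuclear receptor dimers, with antibodies against each partner (one per run) detecting binding. Scanned fluorescence was regression-normalized.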

[2] = tested on: LXRa:RXRa (NR concentration 270 nM, RXRa partner concentration 90 nM)
How it was run: as §1

[3] = tested on: LXRa homodimer (NR concentration 270 nM)
How it was run: as §1

[4] = tested on: LXRb:RXRa (NR concentration 270 nM, RXRa partner concentration 90 nM)
How it was run: as §1

[5] = tested on: LXRb homodimer (NR concentration 270 nM)
How it was run: as §1

[6] = tested on: PPARa:RXRa (NR concentration 270 nM, RXRa partner concentration 90 nM)
How it was run: as §1

[7] = tested on: PPARg:RXRa (NR concentration 180 nM, RXRa partner concentration 90 nM)
How it was run: as §1

[8] = tested on: PPARg:RXRa 270nM:90nM, anti-RXR (NR concentration 270 nM, RXRa partner concentration 90 nM)
How it was run: as §1

[9] = tested on: PPARg:RXRa 30nM:10nM, anti-RXR (NR concentration 30 nM, RXRa partner concentration 10 nM)
How it was run: as §1

[10] = tested on: PPARg:RXRa 90nM:30nM, anti-RXR (NR concentration 90 nM, RXRa partner concentration 30 nM)
How it was run: as §1

[11] = tested on: PPARg:RXRa DBDmut IVT, anti-RXR (DBD mutation: RXRa K156A/R161A, NR concentration 270 nM, RXRa partner concentration 90 nM)
How it was run: as §1

[12] = tested on: PPARg:RXRa IVT, anti-PPARg (NR concentration 270 nM, RXRa partner concentration 90 nM)
How it was run: as §1

[13] = tested on: PPARg DBDmut:RXRa IVT, anti-PPARg (DBD mutation: PPARg1 K132A/R137A, NR concentration 270 nM, RXRa partner concentration 90 nM)
How it was run: as §1

[14] = tested on: PPARg DBDmut IVT, anti-PPARg (DBD mutation: PPARg1 K132A/R137A, NR concentration 270 nM)
How it was run: as §1

[15] = tested on: PPARg homodimer (NR concentration 180 nM)
How it was run: as §1

[16] = tested on: PXR:RXRa (NR concentration 270 nM, RXRa partner concentration 90 nM)
How it was run: as §1

[17] = tested on: PXR homodimer (NR concentration 270 nM)
How it was run: as §1

[18] = tested on: RARa:RXR (NR concentration 270 nM, RXRa partner concentration 90 nM)
How it was run: as §1

[19] = tested on: RARa homodimer (NR concentration 270 nM)
How it was run: as §1

[20] = tested on: RARb:RXRa (NR concentration 270 nM, RXRa partner concentration 90 nM)
How it was run: as §1

Sequence	PBM binding z-score [1]	PBM binding z-score [2]	PBM binding z-score [3]	PBM binding z-score [4]	PBM binding z-score [5]	PBM binding z-score [6]	PBM binding z-score [7]	PBM binding z-score [8]	PBM binding z-score [9]	PBM binding z-score [10]	PBM binding z-score [11]	PBM binding z-score [12]	PBM binding z-score [13]	PBM binding z-score [14]	PBM binding z-score [15]	PBM binding z-score [16]	PBM binding z-score [17]	PBM binding z-score [18]	PBM binding z-score [19]	PBM binding z-score [20]
GCTTACGGGTCAAAGGGTATAGCATGAATAGAAT	6.94	4.45	0.132	4.28	0.557	6.21	9	7.96	7.14	8.29	4.35	5.08	1.19	2.3	2.55	4.16	0.626	5.66	0.592	4.09
TAGCCTAGGTCATTGGGCCACTATAGTACGCATC	4.39	3.9	1.1	3.05	0.679	3.99	4.65	4.12	1.41	3.18	3.5	4.5	0.0417	-0.0772	0.995	1.63	-0.211	2.14	-0.101	3.49
CATACAGGGTCAGCAAGGCCAGAGTAGGGACGGC	4.73	3.36	-0.0417	2.23	-0.0671	4.51	3.47	3.27	0.536	2.04	1.19	2.54	0.587	0.984	1.18	2.66	0.241	3.24	0.341	4.25
CGTCCAAGGTCAGAGGGGTCAGTGAATGCCGAGT	6.36	4.81	1.33	4.54	0.592	5.12	4.33	4.71	1.43	3.39	2.84	3.28	-0.262	0.193	5.46	6.03	9.87	6.26	2.33	5.24
ATCTCGAGGTAAAGTTCAGTGAAAGATCGATAGA	1.3	1.92	1.04	1.29	0.424	2.4	2.53	3.53	1.91	3.69	0.243	1.24	0.853	0.574	1.21	2.17	1.44	1.34	0.469	2.86
TCTTGAAGATCAGCAGGTTAAGAAAGCTGGCCAA	0.211	0.582	-0.541	0.285	-0.955	0.856	-0.581	1.44	2.86	2.07	1.75	-0.514	-1.09	-0.481	-0.436	0.0848	-0.299	0.104	-0.00981	0.0583
TATACAGGGTCAAAGGCCAGAGCACGAATGTCGA	6.57	6.15	1.83	4.68	2.53	5.83	7.89	7.51	5.16	7.77	2.75	4.99	1.39	1.27	1.83	4.17	0.0861	5.31	0.94	4.36
